From PubChem BioAssay (Tox21)
Records with an inconclusive call do not appear. Active and inactive are the calls of the source. Unless noted, the call rests on the fitted dose curve; in most records, active means well fitted curve in the direction sought with a large enough effect in the repeat runs; inconclusive means weak or mixed curves; inactive means no such curve, though single readings can be large; an effect the other way counts as inactive or inconclusive.

Key:
[1] = qHTS assay to identify small molecule antagonists of the estrogen receptor alpha (ER-alpha) signaling pathway using the BG1 cell line in the presence of 0.1 nM 17-beta-estradiol - cell viability counter screen (AID 1259241); further: nearly all actives have a fitted effect of over 40% in size
Procedure, shortened: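 VM7Luc4E2, 4,000 cells/well, phenol red-free medium + 10% charcoal-stripped FBS; 24 hr plating; cpd + 0.1 nM E2 final, 22 hr 37C/5% CO2; CellTiter-Fluor 30 min, fluorescence.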

[2] = qHTS assay to identify small molecule antagonists of the androgen receptor (AR) signaling pathway using the MDA cell line in the presence of 0.5 nM R1881 - cell viability counter screen (AID 1259242); further: nearly all actives have a fitted effect of over 45% in size
Procedure, shortened: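 Viability of MDA-kb2 cells was multiplexed with the luciferase AR readout; after 16 hr with compounds and R1881 at 0.5 nM final, CellTiter-Fluor fluorescence was recorded.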

[3] = molecular target: Estrogen receptor (Homo sapiens) (UniProt P03372); assay: qHTS assay to identify small molecule antagonists of the estrogen receptor alpha (ER-alpha) signaling pathway using the BG1 cell line in the presence of 0.1 nM 17-beta-estradiol (AID 1259244); further: nearly all actives have a fitted effect of over 50% in size
Estrogen receptor (Homo sapiens), sequence (P03372 whole entry, looked up): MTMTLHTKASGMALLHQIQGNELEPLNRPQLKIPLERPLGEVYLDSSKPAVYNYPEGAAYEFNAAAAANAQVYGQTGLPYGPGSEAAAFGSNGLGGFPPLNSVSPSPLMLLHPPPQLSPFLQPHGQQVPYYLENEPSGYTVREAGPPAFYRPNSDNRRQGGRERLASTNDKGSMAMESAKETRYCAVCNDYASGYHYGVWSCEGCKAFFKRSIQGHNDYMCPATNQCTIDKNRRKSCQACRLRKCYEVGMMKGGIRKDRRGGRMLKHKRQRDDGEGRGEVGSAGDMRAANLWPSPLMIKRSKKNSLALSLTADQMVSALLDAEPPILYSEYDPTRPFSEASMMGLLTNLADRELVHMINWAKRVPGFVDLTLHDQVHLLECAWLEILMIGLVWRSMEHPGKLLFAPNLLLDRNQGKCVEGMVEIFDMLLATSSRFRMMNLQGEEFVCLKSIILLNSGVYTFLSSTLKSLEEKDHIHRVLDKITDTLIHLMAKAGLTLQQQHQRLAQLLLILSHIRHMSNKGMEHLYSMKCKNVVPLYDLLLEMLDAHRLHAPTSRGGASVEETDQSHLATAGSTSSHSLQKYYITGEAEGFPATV
Procedure, shortened: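 Estradiol at 0.1 nM (final) stimulates the endogenous ER-alpha of VM7Luc4E2 cells carrying an ERE-driven luciferase; compounds are co-incubated 22 h at 37C and luciferase output quantified by luminescence.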

[4] = qHTS assay to identify small molecule HDAC inhibitors (AID 1259364);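 further: wild-type HCT-116 cells with endogenous class I/II HDAC activity; top concentration of the series differs between compounds; nearly all actives have a fitted effect of over 45% in size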
Procedure, shortened: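 Read-out: luminescence of HDAC-Glo I/II reagent, 30 min RT, reflecting class I/II deacetylase activity in whole HCT-116 cells pre-exposed 2 h to DMSO-dissolved compounds.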

[5] = qHTS assay to identify small molecule agonists of the sonic hedgehog signaling (Shh) pathway - cell viability counter screen (AID 1259366); further: nearly all actives have a fitted effect of over 50% in size
Procedure, shortened: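 Cytotoxicity counter screen run in the same wells as the Shh reporter assay. NIH/3T3 cells carrying a Gli1 response element–driven luciferase were treated with DMSO-dissolved compounds for 24hr, and live-cell protease activity was measured with CellTiter-Fluor.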

[6] = qHTS assay to identify small molecule antagonists of the sonic hedgehog signaling (Shh) pathway - cell viability counter screen (AID 1259367); further: nearly all actives have a fitted effect of over 55% in size
Procedure, shortened: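 NIH/3T3-derived Gli1-Luc reporter cells, 2,000/well, plated 4 hr before compound addition, then stimulated with conditioned medium for 24 hr at 37C. Viability measured in the same wells by CellTiter-Fluor fluorescence, reagent added at 23 hr for 1 hr.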

[7] = qHTS assay to identify small molecule agonists of the sonic hedgehog signaling (Shh) pathway (AID 1259368; calls by dose curve;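 further: NIH/3T3-derived 3T3Gli1-Luc cells carrying a stable Gli1-driven firefly luciferase reporter; series mostly up to about 92 µM; nearly all actives have a fitted effect of over 15% in size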)
Procedure, shortened: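 A Gli1 transcriptional response element controlled firefly luciferase in 3T3Gli1-Luc cells. Compounds and a positive control were added 4 hr after plating, and cells were incubated a further 24 hr at 37 C before luminescence detection.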

[8] = qHTS assay to identify small molecule phospholipidosis (PLD) inducers (AID 1259344; active means well fitted curve in the direction sought with a large enough effect; an effect the other way counts as inactive or inconclusive)
Procedure, shortened: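 HepG2 cells, 900/well, treated with compound plus LipidTOX Red for 24 h at 37 C; amiodarone positive and DMSO negative controls. Fixed with paraformaldehyde/Hoechst, then high-content imaging scored LipidTOX pit count and integrated intensity per well and per cell.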

[9] = qHTS assay to identify small molecule HDAC inhibitors - cell viability counter screen (AID 1259365); further: series mostly up to about 92 µM; nearly all actives have a fitted effect of over 50% in size
Procedure, shortened: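 Luminescence from CellTiter-Glo, developed 30min at room temperature, reports viability of wild-type HCT-116 cells treated 2hr with compounds at 37 C and 5% CO2 after overnight plating.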
On the % scale 0 is the no-effect control and ±100 the full control effect.

CS(=O)(=O)Cl
inactive: outcome [1] | Potency [2] | Potency [3] | Potency [4] | Potency [5] | Potency [6] | outcome [7]

O=C(Cl)CCl
inactive: outcome [1] | Potency [2] | Potency [3] | Potency [4] | Potency [5] | Potency [6] | outcome [7]

COc1ccc2c(C(=O)c3ccc(Cl)cc3)c(C)n(CC(=O)O)c2c1
inactive: outcome [1] | Potency [2] | Potency [8] | Potency [4] | outcome [9] | Potency [5] | Potency [6] | outcome [7]

CN=CNc1ccc(C)cc1C
inactive: outcome [1] | Potency [2] | Potency [3] | Potency [4] | Potency [5] | outcome [7]

CCCOC(=O)Cc1ccc(OCC(=O)N(CC)CC)c(OC)c1
inactive: outcome [1] | Potency [2] | Potency [8] | Potency [4] | outcome [9] | Potency [5] | Potency [6] | outcome [7]

CN(CCO)CCO
inactive: outcome [1] | Potency [2] | Potency [3] | Potency [4] | outcome [9] | Potency [5] | Potency [6] | outcome [7]

NNC(N)=O
inactive: outcome [1] | Potency [2] | Potency [3] | Potency [4] | Potency [5] | Potency [6] | outcome [7]

CCOP(=S)(OCC)Oc1ccc(Cl)cc1Cl
inactive: outcome [1] | Potency [2] | Potency [3] | Potency [4] | outcome [9] | Potency [5] | Potency [6] | outcome [7]

C=CCN1CC[C@]23CCCC[C@H]2[C@H]1Cc1ccc(O)cc13
inactive: outcome [1] | Potency [2] | Potency [8] | Potency [4] | Potency [5] | outcome [7]

CCC1(c2cccc(O)c2)CCCCN(C)C1 (stereo not given)
inactive: outcome [1] | Potency [2] | Potency [8] | Potency [4] | outcome [9] | Potency [5] | outcome [7]

C[C@@H](N)[C@@H](O)c1ccccc1
inactive: outcome [1] | Potency [2] | Potency [8] | Potency [4] | outcome [9] | Potency [5] | Potency [6] | outcome [7]

C#CCOC(=O)/C=C(C)/C=C/CC(C)CCCC(C)C (stereo not given)
inactive: outcome [1] | Potency [2] | Potency [3] | Potency [4] | outcome [9] | Potency [5] | Potency [6] | outcome [7]

CCCC(C)(COC(N)=O)COC(N)=O
inactive: outcome [1] | Potency [2] | Potency [8] | Potency [4] | outcome [9] | Potency [5] | Potency [6] | outcome [7]

CCN[C@@H](C)Cc1cccc(C(F)(F)F)c1
inactive: outcome [1] | Potency [2] | Potency [3] | Potency [4] | Potency [5] | outcome [7]

CC(C)(C)NC[C@H](O)c1ccc(O)cc1Cl
inactive: outcome [1] | Potency [2] | Potency [8] | Potency [4] | outcome [9] | Potency [5] | Potency [6] | outcome [7]

C=CCC1(C(C)CC)C(=O)NC(=O)NC1=O (stereo not given)
inactive: outcome [1] | Potency [2] | Potency [3] | Potency [4] | outcome [9] | Potency [5] | Potency [6] | outcome [7]

C=C1CC[C@@]2(O)[C@H]3Cc4ccc(O)c5c4[C@@]2(CCN3CC2CC2)[C@H]1O5
inactive: outcome [1] | Potency [2] | Potency [8] | Potency [4] | outcome [9] | Potency [5] | Potency [6]

O=C1CC(=O)NC(=O)N1
inactive: outcome [1] | Potency [2] | Potency [3] | Potency [4] | Potency [5] | Potency [6] | outcome [7]

CC(=O)OCC1=C(C(=O)O)N2C(=O)[C@@H](N)[C@H]2SC1
inactive: activity change, negative = cytotoxicity [1] 4.49% [at 19 µM] | viability change, negative = cytotoxic [2] 4.78% [at 19 µM] | Potency [8] | activity change, negative = inhibition [4] -0.068% [at 19 µM] | activity change, negative = cytotoxicity [9] 0.172% [at 19 µM] | viability change, negative = cytotoxic [5] 1.92% [at 19 µM] | viability change, negative = cytotoxic [6] 0.909% [at 19 µM] | activity change [7] 0.594% [at 18.9 µM]

BrCC1CO1 (stereo not given)
inactive: outcome [1] | Potency [2] | Potency [3] | Potency [4] | outcome [9] | Potency [5] | Potency [6] | outcome [7]

CCCCCCCCBr
inactive: outcome [1] | Potency [2] | Potency [4] | outcome [9] | Potency [5] | Potency [6] | outcome [7]
